This passage reports Potency and viability results from PubChem BioAssay (NCATS).

Records with an inconclusive call do not appear. A number with no mark means an inactive call. Active and inactive are the calls of the source. Calls come from the whole dose curve; as a rule, active = well fitted curve in the direction sought with a large enough effect; inconclusive = small, poorly fitted or top-dose-only effect, or another doubt; inactive = no such curve, though single readings can be large; an effect the other way counts as inactive or inconclusive.

Experiment [1] deals with Aldehyde dehydrogenase, mitochondrial (Homo sapiens) (UniProt P05091). The experiment in a line: qHTS for Inhibitors of the Aldehyde Dehydrogenase Family (ALDH2) Primary screen (AID 2061308).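 Note: plate controls were vehicle for no effect and reference inhibitor for full effect; nearly all actives have a fitted effect of over 55% in size.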
For experiment [2], the target named is Retinaldehyde dehydrogenase 3 (Homo sapiens) (UniProt P47895). The experiment in a line: qHTS for Inhibitors of the Aldehyde Dehydrogenase Family (ALDH1A3) Primary screen (AID 2061315).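 Note: plate controls were DMSO vehicle for no effect and reference inhibitor for full effect.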
Experiment [3] can be described thus: BET inhibitor-based combinations targeting novel dependencies in MECOM-rearranged (r) AML: OCI-AML3 cell line (AID 2202232). Note: nearly all actives have a fitted effect of over 35% in size. Note: potency is the fitted concentration of half-maximal effect. The note with it: Potency: OCI-AML3 viability. In a few lines:
(§1)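 AML cell lines seeded at 500 cells/well, treated with 11-point dose curves for 48 h. Viability by CellTiter-Glo luminescence, normalised to DMSO and empty wells; activity expressed as AUC and per-cell-line Z-transformed AUC.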

Experiment [4] can be described thus: BET inhibitor-based combinations targeting novel dependencies in MECOM-rearranged (r) AML: HNT-34 cell line (AID 2202234). Note: nearly all actives have a fitted effect of over 35% in size. Note: potency is the fitted concentration of half-maximal effect. In a few lines:
(§2)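 Cells at 500/well were exposed for 48 hr to MIPE v5.0 drugs as 11-point dose curves. Viability was read by CellTiter-Glo luminescence and normalized to DMSO and empty-well controls. Activity was expressed as AUC and per-cell-line Z-AUC.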

A short description of experiment [5]: BET inhibitor-based combinations targeting novel dependencies in MECOM-rearranged (r) AML: SET-2 cell line (AID 2202231).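 For viability: plate controls were DMSO treated cells for no effect and wells without cells for full effect.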 Note: nearly all actives have a fitted effect of over 35% in size. Note: potency is the fitted concentration of half-maximal effect. The note with it: SET-2 AML cells viability, CellTiter-Glo luminescence, 48 h; viability: hits give low values, concentration not given here. In short, it runs like this: as §1
Experiment [6] in a line: BET inhibitor-based combinations targeting novel dependencies in MECOM-rearranged (r) AML: MV-4-11 cell line (AID 2202233). Note: nearly all actives have a fitted effect of over 45% in size. Note: potency is the fitted concentration of half-maximal effect. In a few lines: as §2
A short description of experiment [7]: BET inhibitor-based combinations targeting novel dependencies in MECOM-rearranged (r) AML: UCSD-AML1 cell line (AID 2202235). Note: nearly all actives have a fitted effect of over 40% in size. Note: potency is the fitted concentration of half-maximal effect. In short, it runs like this: as §2
A short description of experiment [8]: BET inhibitor-based combinations targeting novel dependencies in MECOM-rearranged (r) AML: AML-191 cell line (AID 2202236; note: nearly all actives have a fitted effect of over 35% in size; note: potency is the fitted concentration of half-maximal effect). In a few lines: as §1
A short description of experiment [9]: BET inhibitor-based combinations targeting novel dependencies in MECOM-rearranged (r) AML: AML-194 cell line (AID 2202237; note: nearly all actives have a fitted effect of over 40% in size; note: potency is the fitted concentration of half-maximal effect). In short, it runs like this: as §1

As for `C/C(=C\CCC(C)CCO)C(=O)O[C@@H]1[C@@H](O)[C@H](OC2OC=C(C(=O)O)C3CCC(C)(O)C23)O[C@H](CO)[C@H]1O` (some centres not stated), the Potency result in experiment [1] and in experiment [2] was “inactive” throughout.

Consider `CC1(C)CN(C(=O)c2ccc(-c3cccc4nc(NC(=O)C5CC5)nn34)cc2)C1`, for which the Potency result in experiment [1], in experiment [2] and in experiment [3] was “inactive” each time. The Potency in experiment [4] is 18600 nM (active).

Regarding `CCOc1ccn(-c2ccc(F)cc2)c(=O)c1C(=O)Nc1ccc(Oc2ccnc(N)c2Cl)c(F)c1`, the Potency entry in experiment [1], in [2] and in [7] was “inactive” in each case. Further, the viability in experiment [5] was 104%. Besides, the Potency in experiment [6] is 1480 nM (active); in [4], 11800 nM (active); in [8], 8330 nM (active).

With `COc1ccc(CCc2nc3cc(-c4c(C)noc4C)ccc3n2CC(C)N2CCOCC2)cc1Cl` (configuration not stated), the Potency result in experiment [1] and in experiment [2] was “inactive” throughout.

Take `CC1(C)[C@@H](O)CC[C@]2(C)[C@H]3C(=O)C=C4[C@@H]5C[C@@](C)(C(=O)O)CC[C@]5(C)CC[C@@]4(C)[C@]3(C)CC[C@@H]12`: the Potency entry in experiment [1], in [2], in experiment [3], in experiment [6], in experiment [4] and in [8] was “inactive” each time. Moreover, in experiment [9], the Potency entry is “inactive”. Further, the viability in [5] was 112%.

Regarding `Cc1ccc(-c2ccc3ncc4c(c3n2)n(C2CCN(C(=O)[C@H](C)O)CC2)c(=O)n4C)cn1`, the Potency entry in [1] and in experiment [2] was “inactive” throughout. The Potency in experiment [5] is 166 nM (active); in experiment [3], 296 nM (active); in experiment [6], 209 nM (active); in experiment [4] it was 263 nM (active); in experiment [7], 93.4 nM (active); in experiment [8], 166 nM (active). Further, the Potency in experiment [9] was 417 nM (active).

On to `CC1(C)CC(=O)c2c(C(F)(F)F)nn(-c3ccc(C(N)=O)c(NC4CCC(O)CC4)c3)c2C1` (configuration not stated), for which the Potency entry in experiment [1] and in experiment [2] was “inactive” each time. For the same molecule, the Potency was 148 nM (active) in experiment [5], 74.2 nM (active) in experiment [3] and 105 nM (active) in experiment [7].
